HCMV antiviral: human cytomegalovirus inhibition; activity change, negative = inhibition, % at 57.5 µM; 410,000 tested, 4.5% active; HFF cells, HCMV-luciferase reporter, 72 h; stronger effect = lower value; in the data active = activity change below about -60%; inconclusive = no clear call, values can overlap the other calls; inactive = above about -39%
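Luciferase read-out from HCMV-luciferase-infected HFFs (MOI 1 PFU/cell) 72 h post infection at 37C; compounds added after 16 h cell attachment; activity normalized between buffer-only basal and Salinomycin (10uM) inhibitor controls.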
HCV inhibitor: HCV inhibition | Huh7.5.1 HCVcc-Cre infection, luciferase reporter, 44 h | AID 651820 | 340,000 tested, 3.4% active | Potency, µM (doses to about 41.8 µM), without a hit: top-dose activity change, negative = inhibition, most hits filed as inhibitors; active = well fitted inhibition curve with a large enough effect; inconclusive = small, poorly fitted or top-dose-only effect, or another doubt; inactive = no such curve, though single readings can be large or run the other way; note: potency is the fitted concentration of half-maximal effect
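1,000 cells/well; 4 h culture; + compound; + HCVcc-Cre (~0.5 moi); 44 h; luciferase substrate, RT 15 min; read 15 sec.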
LASV entry inh: Lassa virus entry inhibition; Lassa virus pseudotype entry inhibition, cell reporter; Potency, µM (titrated, usually from 37.9 µM), for inactives: top-dose activity change, negative = inhibition, usual class: inhibitors; 300,000 tested, 1.2% active; calls by dose curve; tested in HEK293 cells; note: potency is the fitted concentration of half-maximal effect; nearly all actives have a fitted effect of over 50% in size
Marburg entry inh: Marburg virus entry inhibition; Potency, µM (highest dose often 37.8 µM), for the others: at the highest dose activity change, negative = inhibition, usual class: inhibitors; Marburg virus pseudotyped entry inhibition, cell reporter; 300,000 tested, 1.8% active; calls by dose curve; tested in HEK293 cells; note: potency is the fitted concentration of half-maximal effect
FMDV inh: blocks foot and mouth disease virus. FMDV antiviral cell-based qHTS. Potency, µM (titrated, usually from 57.9 µM), for inactives: at the highest dose activity change, negative = inhibition, hits mostly inhibitors. 410,000 tested, 1.2% active. AID 1159524; calls by dose curve; tested in HEK293T cells; note: read-out not given here; potency is the fitted concentration of half-maximal effect; nearly all actives have a fitted effect of over 45% in size
Active calls of the source: *; ? = inconclusive; . = not tested or not shown; ! = not confirmed by another sample; [ ] = another dose, or the depositor's remark. Compounds with a hit are over-represented: about 7.9% of the library has one in this group of screens. % is set by controls: 0 for no effect and ±100 for the full control effect.

SMILES | HCMV antiviral | HCV inhibitor | LASV entry inh | Marburg entry inh | FMDV inh
O=C(NCc1ccco1)c1ccc([N+](=O)[O-])o1 | -66* | -27% | -13% | 3%[46.1 µM] | -20%
S=C1NCN(CCc2ccccc2)CN1Cc1ccccc1 | -62* | -24% | . | -1% | -17%
Cc1ccc(OC(=O)C2c3ccccc3Oc3ccccc32)cc1C | -28 | -2% | 18µM* | ? | -25%
COc1ccc(CNC(=O)c2ccc(NC(=O)N3CCSc4ncccc43)cc2)cc1OC | 0 | . | 0%[46.1 µM] | . | -6%
O=C(Nc1ccc(N2CCN(C(=O)c3ccco3)CC2)c(Cl)c1)c1c(F)c(F)c(F)c(F)c1F | -33 | ? | ? | ? | 28µM*
Cc1c(C2=CCN(S(=O)(=O)c3ccc(Cl)cc3)CC2)c2ccccc2n1CC(=O)N1CCCC1 | 12 | . | 20%[46.1 µM] | 10%[46.1 µM] | ?
CC(C)COc1cccc(C(=O)Nc2ccc(-c3nc4ncccc4o3)cc2)c1 | 7 | . | -15%[46.1 µM] | . | -17%
O=C(c1cccs1)N1C[C@@H](O)[C@@H](n2cc(-c3ccc(F)cc3)nn2)C[C@@H]1c1ccc(Cl)cc1 | . | . | -13%[46.1 µM] | . | .
Cc1noc(C)c1COC(=O)c1cccc(S(=O)(=O)N2CCOCC2)c1 | 4 | ? | -10% | -7% | 0%
C(=NNC1=NCCN1)c1ccnc2ccccc12 | 3 | . | . | . | -2%
COc1cn(CC(=O)Nc2cc(C)cc(C)c2)c(CN2CCCCC2)cc1=O | -2 | . | 0%[46.1 µM] | . | -10%
COc1ccc(C(=O)N2CCCC2(C#N)c2ccccc2)cc1[N+](=O)[O-] (stereo not drawn) | 69 | 14µM* | . | . | ?
Cc1cccc(C)c1C(OCCN(C)C)C1CCCCC1 (stereo not drawn) | -39 | ? | ? | 21µM* | ?
CCOC(=O)C1=C(C)NC(=S)NC1c1ccco1 (stereo not drawn) | 53 | -8% | -2%[46.1 µM] | 16%[46.1 µM] | -21%
O=C(CCN1N=C(c2ccccc2)CCC1=O)NC1CCCC1 | -15 | 5% | . | . | -10%
C=C1C(=O)O[C@@H]2C[C@@H](C)[C@@H]3C=CC(=O)[C@@]3(C)[C@@H](O)[C@H]12 | -100* | 1.4µM* | . | . | 8.9µM*!
CC(C)(C)OC(=O)N(CCc1ccccc1)Cc1ccccc1OCc1cccc(NC(=O)C2CC2)c1 | -25 | 0% | . | . | -10%
Cc1[nH]n(-c2ccccc2)c(=O)c1C(=O)Nc1ccccc1 | -15 | 1% | 14%[46.1 µM] | 11%[46.1 µM] | 17%
CCCCc1ccc(NC(=S)N2CCCC(C)C2)cc1 (stereo not drawn) | -67* | -20% | 11% | ? | 44%
COc1cc2c(cc1OC)-c1c(OC)c(OC)cc3ccnc(c13)C2=O | -95* | ? | ? | ? | ?
COc1ccc([C@@H]2[C@@H](C(=O)N3CCOCC3)CC(=O)N2S(=O)(=O)c2ccc(F)cc2)cc1 | 4 | . | . | . | .
NCCc1c(-c2ccccc2)n(-c2ccccc2)c2ccccc12 | -4 | 11µM* | -28%[46.1 µM] | 13µM* | -23%
CC(=O)NCCc1nc2ccccc2n1CCCCOc1ccc(Cl)cc1 | -27 | . | ? | ? | ?
COc1ccc2c(c1)C(C)=CC(C)(C)N2S(=O)(=O)c1ccc(C)cc1 | -86* | -20% | ? | ? | ?
Cn1c(CN2CCCC2)nc2cc(NC(=O)COc3ccc(Cl)cc3)ccc21 | 6 | ? | 20% | ? | .
SMILES | HCMV antiviral | HCV inhibitor | LASV entry inh | Marburg entry inh | FMDV inh
Clc1cccc(-c2noc3ncnc(NC4CCCCC4)c23)c1 | -17 | . | 15%[46.1 µM] | 0%[46.1 µM] | ?
Cc1ccc(-c2nc3cc(NC(=O)C(C)C)ccc3o2)cc1C | 26 | ? | ? | ? | -67%
NNC(=O)CSc1cccc2cccnc12 | 30 | 27% | ? | 11% | -3%
CC(C)(C)NC(=O)CSc1nc2ccc(NC(=O)CSc3nnc(N)s3)cc2s1 | 6 | 13µM* | 3% | ? | 28µM*
COCCC(=O)Nc1ccc2c(c1)CN(C(=O)CSC)CC2 | 10 | 3% | 8%[46.1 µM] | ? | -8%
CCOC(=O)Cc1csc(SCC(=O)c2c(N)n(CC(C)C)c(=O)n(C)c2=O)n1 | -3 | 7.9µM* | ? | ? | 11µM*
O=C(N/N=C/c1c[nH]c2ccccc12)c1cc(-c2ccccc2)n[nH]1 | 35 | ? | 15% | -14%[46.1 µM] | -5%
C=CCN(c1ccccc1)S(=O)(=O)c1cccc(C(=O)Nc2nnc(SCC)s2)c1 | -62* | -6% | -14% | -7% | -20%
COc1ccc(CNC(=O)c2cc3cc(C)ccc3n2C)cc1 | -79* | . | ? | ? | 5%
CCOc1ccc(-n2c(C)nc3cc(C(=O)NCc4ccc(C)cc4)ccc32)cc1 | -36 | . | ? | . | 1%
COC(=O)C1=C(C)N(Cc2ccccc2)C(=S)NC1c1cccc(C(F)(F)F)c1 (stereo not drawn) | . | . | . | -35%[14.2 µM] | .
C#CCN1C(=O)[C@]2(O[C@H](C)CC3=CCCC32)c2c(Br)cccc21 (stereo partly drawn) | . | . | ? | -15%[14.2 µM] | .
COC[C@@H](O)[C@@H](OC)[C@H](OC)[C@H](Cc1c(OC)cc(OC)cc1OC)OC | . | . | . | -4%[14.2 µM] | .
CN1CCN(C(=O)/C=C/c2cn(-c3ccccc3)nc2-c2ccc3c(c2)OCCO3)CC1 | -11 | ? | ? | 21µM* | 24%
Cc1cc(O)cc(O)c1C(=O)OC1(C)C(=O)C=C2C=C(/C=C/C(=O)O)OC=C2C1=O (stereo not drawn) | . | . | . | -31%[14.2 µM] | .
Nc1ncc(-c2ccccc2)c(-c2ccc(O)cc2O)n1 | -61* | ? | 5%[46.1 µM] | ? | ?
COc1ccccc1C(=O)OCCc1ccccc1 | -100* | -7% | -29%[46.1 µM] | ? | 0%
Cc1ccc(NC(=O)c2ccc(=O)[nH]c2)cc1S(=O)(=O)N1CCCCC1 | 13 | 1% | . | . | 4%
CCN1CCc2c(sc(-n3cccc3)c2C(C)NC(=O)Nc2ccc(Br)cc2)C1 (stereo not drawn) | -15 | . | 17%[46.1 µM] | . | 27%
Cc1cc(N2CCN(S(=O)(=O)c3ccc(Br)cc3)CC2)n2ncnc2n1 | -6 | ? | -9% | -1%[46.1 µM] | -29%
CC1=CC(C)(C)Nc2ccc(OC(=O)CN3C(=O)CCC3=O)cc21 | -94* | 11µM* | ? | ? | .
CCOC(=O)C1CCN(c2cc3c(cc2NC(=O)c2ccccc2OCC)n(C)c(=O)n3C)CC1 | 8 | ? | . | . | ?
COc1cc(NC(=O)C2CCCCC2)c2ncccc2c1 | 24 | 10µM* | 3% | -7% | -6%
COc1ccc2c(c1)c1nc3n(c(=O)c1n2CC(=O)Nc1cc(C)[nH]n1)CCS3 | -85* | . | . | . | .
COc1ccc(Cl)cc1Nc1nc(C)cc(=O)[nH]1 | 40 | 10µM* | 9% | -7% | -14%

Screening results deposited in PubChem by National Center for Advancing Translational Sciences (NCATS).
